Experimental data as given in PubChem BioAssay (NCATS).
Inconclusive results are not listed. A call without a number means that no potency is given here. The source made the active and inactive calls. Unless noted, calls come from the whole dose curve; as a rule, active = well fitted curve in the direction sought with a large enough effect; inconclusive = small, poorly fitted or top-dose-only effect, or another doubt; inactive = no such curve, though single readings can be large; an effect the other way counts as inactive or inconclusive.

Legend:
[1] = target: Calcium and integrin-binding protein 1 (Homo sapiens) (UniProt Q99828); test: Primary qHTS for Identification of Calcium Integrin Binding Protein 1 (CIB1) Competitor (AID 1508620);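 note: GST tagged CIB1 binding a fluorescein labelled alphaIIb integrin peptide tracer; top concentration of the series differs between compounds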
Calcium and integrin-binding protein 1 (Homo sapiens), sequence (Q99828 whole entry, looked up): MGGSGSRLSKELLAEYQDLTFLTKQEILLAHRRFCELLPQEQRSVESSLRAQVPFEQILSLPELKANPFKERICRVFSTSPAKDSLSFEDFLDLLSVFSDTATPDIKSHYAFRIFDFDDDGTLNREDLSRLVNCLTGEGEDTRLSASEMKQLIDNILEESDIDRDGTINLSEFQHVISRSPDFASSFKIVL
Summary of the method: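 Fluorescence polarization competition: CIB1-GST (1 uM final) preincubated with compound 15 min at room temperature, then FITC-labeled alphaIIb peptide (100 nM final) added for another 15 min. Polarization read at Ex 480/Em 540.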

[2] = Primary qHTS for small molecule stabilizers of the endoplasmic reticulum resident proteome: Secreted ER Calcium Modulated Protein (SERCaMP) assay (AID 1508630)
Summary of the method: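 The SH-SY5Y reporter protocol was run at 3 concentrations up to 38.3 uM (primary) or 11 concentrations (follow-up): 16 h compound, 100 nM thapsigargin for 4 h, then extracellular luciferase luminescence.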

[3] = target: Cytochrome P450 2D6 (Homo sapiens) (UniProt P10635); test: Cytochrome P450 family 2 subfamily D member 6 (CYP2D6) small molecule antagonists: luciferase biochemical (cell-free) qHTS assay (AID 1645840; active = well fitted curve in the direction sought with a large enough effect in the repeat runs; an effect the other way counts as inactive or inconclusive; note: nearly all actives have a fitted effect of over 55% in size; note: potency is the fitted concentration of half-maximal effect)
Cytochrome P450 2D6 (Homo sapiens), sequence (P10635 whole entry, looked up): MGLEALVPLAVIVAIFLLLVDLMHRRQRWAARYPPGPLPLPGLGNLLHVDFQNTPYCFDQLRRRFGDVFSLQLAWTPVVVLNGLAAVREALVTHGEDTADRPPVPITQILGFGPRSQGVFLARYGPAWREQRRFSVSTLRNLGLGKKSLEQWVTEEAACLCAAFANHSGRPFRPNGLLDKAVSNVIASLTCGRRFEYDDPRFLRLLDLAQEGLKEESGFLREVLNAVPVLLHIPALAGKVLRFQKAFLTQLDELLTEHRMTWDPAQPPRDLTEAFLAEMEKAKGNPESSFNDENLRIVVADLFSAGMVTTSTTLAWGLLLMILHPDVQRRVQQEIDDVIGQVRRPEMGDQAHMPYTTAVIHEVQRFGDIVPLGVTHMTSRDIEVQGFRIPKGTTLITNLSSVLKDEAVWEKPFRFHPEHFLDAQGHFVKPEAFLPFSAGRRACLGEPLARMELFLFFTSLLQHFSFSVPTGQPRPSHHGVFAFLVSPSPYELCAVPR
Summary of the method: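 P450-Glo CYP2D6 system: proluciferin substrate converted by enzyme to luciferin, read by luminescence proportional to activity. Enzyme-substrate mix with compound 10 min at room temperature, then NADPH regeneration 1 h before detection reagent.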

[4] = target: Cytochrome P450 2C9 (Homo sapiens) (UniProt P11712); test: Cytochrome P450 family 2 subfamily C member 9 (CYP2C9) small molecule antagonists: luciferase biochemical (cell-free) qHTS assay (AID 1645842; active = well fitted curve in the direction sought with a large enough effect in the repeat runs; an effect the other way counts as inactive or inconclusive; note: potency is the fitted concentration of half-maximal effect; nearly all actives have a fitted effect of over 55% in size)
Cytochrome P450 2C9 (Homo sapiens), sequence (P11712 whole entry, looked up): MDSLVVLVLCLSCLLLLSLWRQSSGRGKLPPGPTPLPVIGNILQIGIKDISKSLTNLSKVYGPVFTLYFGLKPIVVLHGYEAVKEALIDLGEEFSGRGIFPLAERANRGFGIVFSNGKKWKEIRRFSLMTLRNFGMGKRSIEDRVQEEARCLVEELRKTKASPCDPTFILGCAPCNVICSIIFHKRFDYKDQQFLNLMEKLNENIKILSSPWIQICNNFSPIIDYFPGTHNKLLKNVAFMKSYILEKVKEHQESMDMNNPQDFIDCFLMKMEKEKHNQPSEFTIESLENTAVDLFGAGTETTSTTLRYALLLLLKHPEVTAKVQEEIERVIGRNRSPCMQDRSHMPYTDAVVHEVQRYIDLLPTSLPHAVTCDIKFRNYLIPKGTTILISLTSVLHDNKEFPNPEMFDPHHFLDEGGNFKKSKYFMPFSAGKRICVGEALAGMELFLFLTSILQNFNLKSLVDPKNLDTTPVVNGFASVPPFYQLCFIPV
Summary of the method: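 P450-Glo CYP2C9 system: proluciferin substrate with enzyme in mix containing 0.4% BSA, 10 min at room temperature, then NADPH regeneration solution added and incubated 1 h at 37C. Detection reagent stopped reaction; luminescence read after 20 min as RLU.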

| SMILES | outcome [1] | Potency [2] | Potency [3] | Potency [4] |
| --- | --- | --- | --- | --- |
| C=C1C(=CC=C2CCCC3(C)[C@@H]([C@H](C)C=CC=CC(O)(CC)CC)CC[C@@H]23)C[C@@H](O)C[C@@H]1O (stereo not given in full) | inactive | inactive |  |  |
| Nc1ccccc1NC(=O)c1ccc(CNC(=O)OCc2cccnc2)cc1 | inactive | inactive |  |  |
| CC(C)(O)c1cc2nc(-c3cnc(N)nc3)nc(N3CCOCC3)c2s1 | inactive | inactive | inactive |  |
| CCOc1cc2ncc(C#N)c(Nc3ccc(F)c(Cl)c3)c2cc1NC(=O)C=CCN(C)C | inactive | inactive |  |  |
| Nc1cc(C(F)(F)F)c(-c2cc(N3CCOCC3)nc(N3CCOCC3)n2)cn1 | inactive | inactive |  |  |
| Cn1cc(-c2ccncc2)c(-c2ccc(OCc3ccc4ccccc4n3)cc2)n1 | inactive | inactive | 7.56 µM (active) | 0.601 µM (active) |
| Nc1ccn([C@@H]2O[C@H](CO)[C@H](O)C2(F)F)c(=O)n1 | inactive | inactive |  |  |
| CC(C)[C@H](C(=O)Nc1ccc(C(=O)NO)cc1)c1ccccc1 | inactive | inactive |  |  |
| CC(NCc1ccc2c(c1)nc(NC(=O)c1ccc(-c3cn[nH]c3)s1)n2CC(C)(C)O)C(C)(C)C (stereo not given) | inactive | inactive |  |  |
| O=C(Cc1ccc(-c2ccc(OCCN3CCOCC3)cc2)cn1)NCc1ccccc1 | inactive | inactive | inactive |  |
| CN[C@H]1CCc2cc(OC)c(OC)c(OC)c2-c2ccc(OC)c(=O)cc21 | inactive | inactive |  |  |
| Cc1[nH]c2ccccc2c1CCNCc1ccc(C=CC(=O)NO)cc1 | inactive | inactive |  |  |
| COc1cc2ncn(-c3cc(OCc4ccccc4C(F)(F)F)c(C(N)=O)s3)c2cc1OC | inactive | inactive |  |  |
